Experimental data from PubChem BioAssay AID1159580 (chemical genetic matrix, 2015).
Out of some 5,500 compounds screened, about 2,000 (36%) were called active. About 18% were inconclusive and are not listed. Rule as the data show it: active = normalized growth mostly below about 0.91 (no sharp cut-off); inconclusive = no clear call, values can overlap the other calls; inactive = mostly above about 0.92. The list shows a part of the results.

Assay: chemical genetic growth profiling, strain panel (AID 1159580);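 also: tested at 20 µM; growth read once vehicle control cultures reached saturation at 30 °C; 1 = growth at the plate median or of vehicle wells; lower values mean less growth of the strain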
Settings: S. cerevisiae deletion strains, growth OD
[1] = locus YHR030C, strain SLT2, active compounds read low
[2] = locus YHR079C, strain IRE1, active compounds read low
[3] = locus YJL095W, strain BCK1, active compounds read low
[4] = locus YJR066W, strain TOR1, active compounds read low
[5] = locus YLR113W, strain HOG1, active compounds read low
[6] = locus YNL183C, strain NPR1, active compounds read low
[7] = locus YOR231W, strain MKK1, active compounds read low
[8] = locus YPL256C, strain CLN2, active compounds read low

Measured: normalized growth

Cn1ncc(-c2nc(-c3ccc(Cl)cc3)cs2)c1N
inactive: locus YAR019C, strain CDC15, active compounds read low 0.933 | locus YBL105C, strain PKC1, active compounds read low 0.931 | locus YBR135W, strain CKS1, active compounds read low 0.935 | locus YBR136W, strain MEC1, active compounds read low 0.933 | locus YBR160W, strain CDC28, active compounds read low 0.939 | locus YDL017W, strain CDC7, active compounds read low 0.935 | locus YDL028C, strain MPS1, active compounds read low 0.94 | locus YDL101C, strain DUN1, active compounds read low 0.961 | locus YDL108W, strain KIN28, active compounds read low 0.936 | locus YDL132W, strain cdc53, active compounds read low 0.931 | locus YDL214C, strain PRR2, active compounds read low 0.904 | locus YDR052C, strain DBF4, active compounds read low 0.935 | locus YDR054C, strain cdc34, active compounds read low 0.91 | locus YDR226W, strain ADK1, active compounds read low 0.925 | locus YDR477W, strain SNF1, active compounds read low 0.785 | locus YER123W, strain YCK3, active compounds read low 0.921 | locus YER133W, strain GLC7, active compounds read low 0.75 | locus YFL009W, strain cdc4, active compounds read low 0.935 | locus YFL029C, strain CAK1, active compounds read low 0.942 | locus YFR003C, strain YPI1, active compounds read low 0.943 | locus YFR019W, strain FAB1, active compounds read low 0.95 | locus YFR028C, strain CDC14, active compounds read low 0.922 | locus YGR040W, strain KSS1, active compounds read low 0.785 | locus YGR052W, strain FMP48, active compounds read low 0.854 | locus YGR092W, strain DBF2, active compounds read low 0.781 | [2] 0.822 | locus YHR082C, strain KSP1, active compounds read low 0.897 | locus YHR205W, strain SCH9, active compounds read low 0.798 | locus YIL147C, strain SLN1, active compounds read low 0.936 | [3] 0.729 | locus YJL128C, strain PBS2, active compounds read low 0.987 | locus YJL157C, strain FAR1, active compounds read low 0.879 | locus YJR016C, strain ILV3, active compounds read low 0.934 | locus YJR066W, strain TOR1 (second series), active compounds read low 0.8 | [4] 0.78 | locus YKL048C, strain ELM1, active compounds read low 0.95 | locus YKL067W, strain YNK1, active compounds read low 0.932 | locus YKL101W, strain HSL1, active compounds read low 0.947 | locus YKL193C, strain SDS22, active compounds read low 0.924 | locus YKL203C, strain TOR2, active compounds read low 0.817 | [5] 0.906 | locus YLR133W, strain CKI1, active compounds read low 0.886 | locus YML070W, strain DAK1, active compounds read low 0.91 | locus YMR001C, strain CDC5, active compounds read low 0.914 | locus YMR205C, strain PFK2 (second series), active compounds read low 0.917 | locus YMR277W, strain FCP1, active compounds read low 0.914 | locus YNL006W, strain LST8, active compounds read low 0.95 | locus YNL020C, strain ARK1, active compounds read low 0.897 | locus YNL161W, strain CBK1, active compounds read low 0.93 | [6] 0.892 | locus YNL207W, strain RIO2, active compounds read low 0.916 | locus YNL222W, strain SSU72, active compounds read low 0.934 | locus YNL307C, strain MCK1 (second series), active compounds read low 0.899 | locus YOL078W, strain AVO1, active compounds read low 0.934 | locus YOL136C, strain PFK27, active compounds read low 0.939 | locus YOR061W, strain CKA2, active compounds read low 0.874 | locus YOR119C, strain RIO1, active compounds read low 0.803 | [7] 0.96 | locus YOR329C, strain SCD5, active compounds read low 0.944 | locus YPL031C, strain PHO85, active compounds read low 0.74 | locus YPL153C, strain RAD53, active compounds read low 0.776 | locus YPL204W, strain HRR25, active compounds read low 0.774 | locus YPL209C, strain IPL1, active compounds read low 0.938 | locus YPR025C, strain CCL1, active compounds read low 0.944 | locus YPR106W, strain ISR1, active compounds read low 0.955 | locus YPR111W, strain DBF20, active compounds read low 0.959 | strain NNK1, active compounds read low 0.966 | strain TSCII, active compounds read low 0.933
active: [1] 0.687 | locus YLR403W, strain SFP1, active compounds read low 0.651 | [8] 0.859

O[C@@H]1[C@H](O)CO[C@H]1O
inactive: [1] 0.995 | [2] 0.997 | [3] 1.01 | [4] 0.945 | [5] 1 | [6] 0.965 | [7] 0.992 | [8] 0.988
